Assay outcomes from PubChem BioAssay.
BoNT-F LC inh: BoNT F light chain protease inhibition; inhibition, % at 10 µM; actives 0.22% (n = 360,000); AID 588497; Multiplex microsphere protease cleavage assay, flow cytometry; in the data active = inhibition above about 35%, passing the limit was not always enough; inconclusive = no clear call, values can overlap the other calls; note: plate controls were buffer without enzyme for full effect and enzyme alone for no effect
MazEF act: activators of E. coli MazEF toxin-antitoxin RNase; P0AE70; FAM/BHQ RNA-DNA oligo cleavage fluorescence, 5 h; activation, % at 20 µM; actives 0.32% (n = 350,000); in the data active = activation above about 50%
Target sequence (P0AE70 whole entry, looked up): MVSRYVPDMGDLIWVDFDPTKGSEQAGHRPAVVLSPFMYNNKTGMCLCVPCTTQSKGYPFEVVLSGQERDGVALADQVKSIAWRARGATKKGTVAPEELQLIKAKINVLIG
Bead autofluor: compound fluorescence in toxin protease inhibitor counterscreen; compound autofluorescence counterscreen, microsphere flow cytometry; stronger effect = higher value; fluorescence intensity (concentration not given with the values); actives 3.1% (n = 360,000); in the data active = fluorescence intensity above about 16000; inconclusive = no clear call, values can overlap the other calls
BoNT-A LC inh2: BoNT A light chain protease inhibition; multiplex microsphere protease substrate cleavage, flow cytometry; actives 0.17% (n = 360,000); inhibition, % at 10 µM; AID 588499; in the data active = inhibition above about 30%; inconclusive = no clear call, values can overlap the other calls; note: plate controls were buffer without enzyme for full effect and enzyme alone for no effect
Anthrax LF inh2: inhibitors of Bacillus anthracis lethal factor protease; P15917; multiplex microsphere protease cleavage assay, LF; inhibition, % at 10 µM; actives 0.12% (n = 360,000); AID 588501; in the data active = inhibition above about 30%; inconclusive = no clear call, values can overlap the other calls; note: plate controls were buffer without enzyme for full effect and enzyme alone for no effect
BoNTA LC inh 1: inhibitors of Botulinum neurotoxin A light chain protease; inhibition, % at 10 µM; shares compounds with BoNT-F LC inh; AID 602139; multiplex microsphere protease assay, flow cytometry; actives 3% (n = 720); in the data active = inhibition above about 32%
BoNT-F LC CP1: inhibitors of Botulinum neurotoxin F light chain protease | shares compounds with BoNT-F LC inh | multiplex microsphere protease cleavage assay, flow cytometry | inhibition, % at 10 µM | 720 tested, under 10 active
Anthrax LF CP1: blocks anthrax lethal factor protease. multiplex microsphere protease cleavage assay, LF. shares compounds with BoNT-F LC inh. 720 tested, under 10 active. inhibition, % at 10 µM. AID 602142
Active calls of the source: *; ? = inconclusive; nt = no result shown. The list is not random: actives were taken first. Their share in the collection is about 3.6%. Unless noted, the rule behind the calls is not given here.

SMILES	BoNT-F LC inh	MazEF act	Bead autofluor	BoNT-A LC inh2	Anthrax LF inh2	BoNTA LC inh 1	BoNT-F LC CP1	Anthrax LF CP1
CCOc1ccccc1Nc1nc(-c2sc(C)nc2C)cs1	41*	-3	4650	7	2	0	-1	-4
O=[N+]([O-])c1ccc(N2N=C(c3ccco3)CC2c2ccccc2)cc1 (stereo not given)	-30	-22	4856	32*	23	9	-4	1
CC(=O)Nc1sc2c(c1C#N)CCC(C)C2 (stereo not given)	-2	4	4639	0	-4	nt	nt	nt
N#Cc1nc(Cc2ccccc2)oc1N1CCN(c2ccccc2)CC1	-7	3	10460	0	-4	nt	nt	nt
O=C(Cn1cnc2sc(-c3ccccc3)cc2c1=O)NCc1ccccc1	-1	-25	9905	0	0	nt	nt	nt
S=C(Nc1ccc2nc(-c3ccccn3)c(-c3ccccn3)nc2c1)N1CCCCC1	8	-53	2750	33*	9	3	-3	0
Cc1cccc(CNC(=O)c2ccc(NC(=O)C3=CSCCO3)cc2)c1	6	3	5162	0	2	nt	nt	nt
COc1ccc(NC(=O)C2CC(c3ccc(Cl)cc3)=NO2)cc1 (stereo not given)	-1	6	3152	0	45*	0	-6	-2
O=C(Nc1ccc(Cl)c(Cl)c1)C1C2C=CC3(O2)C1C(=O)N(CCN1CCCCC1)C3C(=O)NC1CCCCC1 (stereo not given)	0	25	6118	0	1	nt	nt	nt
COc1ccc(S(=O)(=O)NC(C)C(=O)NCc2cccnc2)cc1OC (stereo not given)	44*	-22	3728	-1	-8	1	-3	0
O=C(Oc1c(-c2ccccc2)c(=O)n2c3c(cccc13)CC2)c1ccc(F)cc1	?	9	4267	?	37*	2	2	2
Cc1ccc(C)c(Nc2nc(-c3ccncc3)nc3ccccc23)c1	42*	19	3520	0	-2	-2	0	-3
CN(C)S(=O)(=O)c1ccc(N2CCCC2)c(C(=O)NCC2CCCCC2)c1	-3	4	3440	0	-4	nt	nt	nt
CC(C)=CCC/C(C)=C/CNC(=O)C[C@H]1C[C@H](C(=O)N2CCCCC2)[C@@]2(C)c3[nH]c4cc(CCC(=O)N(C)C)ccc4c3CCN2C1=O	5	15	3468	0	-7	nt	nt	nt
Cc1ccccc1NS(=O)(=O)c1cccc(C(=O)Nc2cccc(C(=O)O)c2)c1	?	8	4073	-2	5	-1	-4	-1
O=c1c2c(-c3ccccc3)csc2nc2c3ccccc3c(NCCN3CCOCC3)nn12	2	-21	4402	32*	5	7	-8	2
COc1ccc(C=CC(O)CCN2CCC3CCC(C3)C2)cc1 (stereo not given)	-2	7	4248	0	-3	nt	nt	nt
NNC(=O)c1ccc2[nH]c3c(c2c1)CCCC3	-3	8	4272	-1	2	nt	nt	nt
CCOc1ccc(CN2CCC(n3nccc3NC(=O)c3ccccc3OC)CC2)cc1	-2	-3	4892	-3	-1	nt	nt	nt
CC(Oc1ccc(Br)cc1)c1nc2c3ccccc3nc(=S)n2[nH]1 (stereo not given)	36*	-3	3418	4	-2	-1	-4	-2
COc1ccc2cc3[n+](cc2c1OC)CCc1cc2c(cc1-3)OCO2	-1	-18	6090	1	-5	nt	nt	nt
COc1ccc(CCCc2nnc(SCC(=O)Nc3nc(C)cs3)n2C)cc1	35*	-4	11415	?	-17	0	-6	-1
COC(=O)c1ccc(NC(=O)c2ccccc2C(=O)Nc2ccc(C(=O)OC)cc2)cc1	-4	-4	6278	0	-4	nt	nt	nt
O=C(CCSc1ccccn1)Nc1ccc(Br)cc1	47*	-3	2146	4	0	-1	-7	0
COc1cc2cc(CN(CCCO)S(=O)(=O)c3ccccc3Cl)c(=O)[nH]c2cc1OC	-1	7	10480	1	-2	nt	nt	nt
SMILES	BoNT-F LC inh	MazEF act	Bead autofluor	BoNT-A LC inh2	Anthrax LF inh2	BoNTA LC inh 1	BoNT-F LC CP1	Anthrax LF CP1
N#Cc1nc(-c2ccccc2F)oc1NCCc1ccccc1	42*	3	10751	?	2	-3	-2	-4
Cc1ccc2c(c1)P(=O)(O)c1cc(C)ccc1O2	6	8	3699	1	-2	nt	nt	nt
COC(=O)C1CCN(C(=O)CN(C)Cc2ccc(C(C)(C)C)cc2)CC1	36*	7	3751	0	3	2	2	5
COc1ccc2c(=O)c(-c3ccc(C)cc3)c(-c3ccccc3)oc2c1	-10	16	2948	0	-3	nt	nt	nt
COc1cc(-c2ccc3oc(-c4ccsc4)cc(=O)c3c2)cc(OC)c1OC	-5	29	4008	0	-4	nt	nt	nt
NC(=O)c1ccc(Br)c(S(=O)(=O)N2CCCCC2)c1	42*	4	8468	35*	-17	0	0	-3
O=C(CCn1ccnc1)Nc1ccc2ccccc2c1	38*	-2	4229	7	1	0	-3	-1
CN(CCOc1ccccc1)C(=O)c1cc([N+](=O)[O-])cc([N+](=O)[O-])c1	42*	-4	4483	5	2	-1	-10	-2
CCOC(=O)/C(C#N)=C1/C=C(C)NC(c2ccccc2O)=N1	3	-2	10689	1	-4	nt	nt	nt
Cc1nn(CC(=O)NCCc2cccs2)c(=O)c2cc3ccccc3n12	3	5	5756	38*	34*	-2	-2	-7
CCc1ccc(Nc2nc3ccccc3c(=O)s2)cc1	76*	11	5006	8	33*	0	-3	-1
CCn1cc(/C=C(\NC(=O)c2ccccc2)C(=O)N2CCOCC2)c2ccccc21	15	5	4149	2	2	nt	nt	nt
Cc1cccnc1C(NC(=O)C1CCN(CCOc2ccc(F)cc2)CC1)c1ccc(F)cc1 (stereo not given)	-6	nt	3490	-1	-4	nt	nt	nt
CCCN(CCC)C(=O)c1cn(C)c2ccc(S(=O)(=O)N3CCCC3)cc2c1=O	3	-2	4956	0	-1	nt	nt	nt
CCCNC(=O)[C@@H]1CCCN1C(=O)C1CCN(S(=O)(=O)c2ccc(C)cc2)CC1	-2	2	4676	-2	2	nt	nt	nt
CC(=O)Nc1cc(-c2nn(CC(=O)N3CCCCC3)c(=O)c3ccccc23)ccc1N1CCOCC1	2	-4	10719	0	-6	nt	nt	nt
COc1ccc(C(=O)Nc2nc(-c3ccc([N+](=O)[O-])cc3)c(-c3ccc(OC)cc3)s2)cc1	22	24	7771	38*	33*	14	9	12
CCc1nc(SCC(=O)NCCc2ccccc2)n[nH]1	35*	9	3454	1	-6	1	0	3
COc1ccc(S(=O)(=O)N2CCN(Cc3ccc(OC)c(OC)c3)CC2)cc1	?	-21	3690	-6	42*	-2	-2	-2
CCOC(=O)C1=C[C@@H](C(C)C)N(S(=O)(=O)c2ccc(C)cc2)[C@H]1c1ccc(C(C)C)cc1	-8	nt	6261	1	-14	nt	nt	nt
COc1ccc(Cc2nc(-c3ccc(-n4cccc4)cc3)no2)cc1	-10	-15	6133	0	-6	nt	nt	nt
